Results on 24 molecules are retold here after paper PMC10163288.

The list is a sample of the results. The hit rate among all sequences tested is not known here. Values without a mark were called inactive.

Sequences and labels used below:
B1: il10ra_site1_sap_24_mot_HHH_b1_02665_000000293_0001_1_18_H_._HHH_b2_00244_0001_0000100001_0000001_0_0001_af2pred_0001 (protein)
chain: SSSSDSRELIRLLRRALELLNDGNPEEAEKLLERAQEIAEEANSLNLRVVIEFVLEQVEQHSSSS
B2: il10ra_site1_normal_mot_HHH_b2_08265_af2_000000206_0001_22_38_H_._HHH_b2_05887_0001_0000200025_0000002_0 (protein)
chain: SSSSSDEEEVEELTREIERLLEEGDLEEAARLIQELLRVAYENKDQEAIQLAWELAQLAKSSSSS
B3: il10ra_site1_normal_mot_HHH_b2_08186_000000021_0001_43_56_H_._HHH_b1_08707_0001_0000400035_0000001_0 (protein)
chain: SSSSSDIEELLEEAERLAEEGNPEEALRLLQEALRLIFENQDEELLQELWEVLRLVARLSSSSSS
B4: il10ra_site1_sap_8_mot_HHH_b1_06348_000000162_0001_1_15_H_._HHH_b1_06922_0001_0000100010_0000001_0_0001_af2pred_0001 (protein)
chain: SSSSSEAEKALRWFLRAVEELLKRGNPEAAKLALRDARFAAKFLNDEEIEERLEELEKLLDSSSS
B5: il10ra_site1_sap_18_mot_HHH_b1_04818_af2_000000063_0001_42_55_H_._HHH_b1_04225_af2_0002_0000100001_0000002_0_0001 (protein)
chain: SSSSDETEEVAELMREAVELDHNGDKEEAERVAREALELAEQLNNDVLRIQAEYLEKLIGSSSSS
B6: il10ra_site1_sap_17_mot_HHH_b2_03328_af2_000000127_0001_1_19_H_._HHH_b1_04993_0001_0000100008_0000001_0_0001 (protein)
chain: SSSSSIRERIIRLLYRALRLAAEGNPEEAERLIEEAHELAEELGDPELERYIRILLHFVRSSSSS
B7: il10ra_site1_sap_16_mot_HHH_b2_04251_af2_000000037_0001_42_56_H_._HHH_b1_07004_0001_0000200017_0000001_0_0001 (protein)
chain: SSSSDVRERAARVAIEVLRIAFQQSDPEALRAVWELFRRIIEEGDPELLEELEQLLEELRSSSSS
B8: il10ra_site1_sap_30_mot_HHH_b2_02053_af2_000000006_0001_3_19_H_._HHH_b2_06177_0001_0000100006_0000002_0_0001_af2pred_dldesign_0_af2pred (protein)
chain: SPEIEAIRALLKENLSLACAALAKLLAESGNQEDIALARELARLLFEDPERAKELAEKLLAELAK
B9: il10ra_site1_normal_mot_8756ee2cf497b5429c717dfc0c0bcfd6_0001_000000186_0001_1_13_H_._HHH_b1_07372_0001_0000100003_0000001_1 (protein)
chain: SSSSSEEAREVYELIRRAAELHRNGNPEEAEEVLKEAEELAREANNDVLLFQIEYLLRHIGSSSS
B10: il10ra_site1_sap_16_mot_HHH_b1_00992_000000182_0001_23_40_H_._HHH_b1_02295_af2_0001_0000300017_0000001_0_0001 (protein)
chain: SEQVREIEELLKRNVEQAIAALAHLLAKSGDPELLRLAKELSRLMFQNPEEARKLVEEILEELKK
B11: il10ra_site1_normal_mot_HHH_b2_03220_af2_000000223_0001_23_40_H_._HHH_b1_05042_0001_0000100015_0000001_0 (protein)
chain: SSSSSRELSEEAWELLREILELIYEGDEERAQELLREVEEIAEEANSFALEYTVRILKEQLSSSS
B12: il10ra_site1_sap_22_mot_690a356816548de866c59e88e666ab0a_0001_1_af2_000000025_0001_1_13_H_._HHH_b1_01796_af2_0001_0000400019_0000001_0_0001_af2pred_0001 (protein)
chain: SSSSDIAEADARQAFKLLEIAHEQNDEELLERALELLEYLARLSNDPEAERLLEEAEKLVGSSSS
B13: il10ra_site1_normal_mot_HHH_b1_01082_af2_000000031_0001_3_19_H_._HHH_b1_06064_0001_0000200007_0000001_0 (protein)
chain: SSSSSYEEVKKLIERIVELLRRGDHEEAEKLIRELEELAEELNNPSLRFVVRLLEEVLERLSSSS
B14: il10ra_site1_sap_17_mot_HHH_b1_03763_000000209_0001_22_38_H_._HHH_b1_06016_0001_0000500017_0000001_0_0001 (protein)
chain: SSSSDDDEELLEAALRIAEQALEAGDPESARLILLAAARIAEELGNEELLEEIRRLLEEIRSSSS
B15: il10ra_site1_normal_mot_HHH_b2_04131_000000071_0001_1_16_H_._HHH_b2_02423_af2_0001_0000200002_0000002_0 (protein)
chain: SSSSSSDEELQRLLHELLRLYLKGDPRVEEVAEELRELAEELNNEVARFIVEAVERRLSSSSSSS
B16: il10ra_site1_sap_21_mot_HHH_b1_05126_000000010_0001_38_52_H_._HHH_b2_05985_af2_0001_0000600013_0000001_1_0001 (protein)
chain: SSSSDLEEEIEKLLEELEELIKEGDRERITELALKIVKLIYEAKNAELLRRLWELVKAFYSSSSS
B17: il10ra_site1_normal_mot_HHH_b1_04771_000000013_0001_40_56_H_._HHH_b1_06413_0001_0000200008_0000001_0 (protein)
chain: SSSSDLDERVSRLSQEVFRLALRGNPEEAEKVVEEAIELAEEANNERALRVLRDLEQVLESSSSS
B18: il10ra_site1_normal_mot_HHH_b1_02997_000000220_0001_39_52_H_._HHH_b1_04476_0001_0000500018_0000001_0_af2pred_dldesign_0_af2pred (protein)
chain: SSSSSSSNEEVVALLRRAMEEPDPEEAKRLAEEALRLAQANNNEILAHTAQLLLEQLESSSSSSS
B19: il10ra_site1_sap_25_mot_HHH_b2_05761_af2_000000185_0001_1_18_H_._HHH_b1_05595_af2_0001_0000200006_0000001_0_0001 (protein)
chain: SSSSDEDERYVELSLRFAEWLLKEGDPEAAKRILEAAREIAERANNEELREELEELLEKIGSSSS
B20: il10ra_site1_normal_mot_3af0db62db2b275566dae2e03bf881fa_0001_000000003_0001_37_50_H_._HHH_b2_06527_0001_0000300018_0000001_0_af2pred_0001 (protein)
chain: SSSSSSDLEQQVRAAIWFAKNIHNPTVRRKALEFALKIAEEINNEELVEEIRELLEQVNSSSSSS
B21: il10ra_site1_normal_mot_3c6ad1a4bc7d4f5cf55cee527202d42a_0001_000000108_0001_32_49_H_._HHH_b2_03602_af2_0001_0000600008_0000001_0_af2pred_dldesign_0_af2pred (protein)
chain: SSSSSDKEYYDALVKYYKEALALGKPEAAEKIALKGAEMRLEGKSLEEFEEKAKEILEEESSSSS
B22: il10ra_site1_sap_23_mot_39ab2cb694c8b9c1dc7e65c0d672c93e_0001_000000036_0001_53_65_H_._HHH_b1_07337_0001_0000100009_0000001_0_0001 (protein)
chain: SSSSDEEYKEVKRLIEEIAEALRNNDEELVRELLEELRELAEEINNPAAEFSLRILEEALNSSSS
B23: il10ra_site1_normal_mot_HHH_b2_00277_af2_000000172_0001_1_17_H_._HHH_eva_0065_0002_0000400034_0000001_0 (protein)
chain: DPEKEKLEEEIREVLERFEKGKIDPEEAKELLSRLAFKAARLGDDEAVELAIRAYAAIHQAEQRS
B24: il10ra_site1_normal_mot_HHH_b2_00033_000000036_0001_41_54_H_._HHH_b1_08598_0001_0000300016_0000002_0 (protein)
chain: SSSSSSSDFQELALRALRLLIKRNDKELFQELWRLVKEIAEHGDPELREELEEFLEEISSSSSSS

Chain of il10ra, Q13651 (Q13651 whole entry): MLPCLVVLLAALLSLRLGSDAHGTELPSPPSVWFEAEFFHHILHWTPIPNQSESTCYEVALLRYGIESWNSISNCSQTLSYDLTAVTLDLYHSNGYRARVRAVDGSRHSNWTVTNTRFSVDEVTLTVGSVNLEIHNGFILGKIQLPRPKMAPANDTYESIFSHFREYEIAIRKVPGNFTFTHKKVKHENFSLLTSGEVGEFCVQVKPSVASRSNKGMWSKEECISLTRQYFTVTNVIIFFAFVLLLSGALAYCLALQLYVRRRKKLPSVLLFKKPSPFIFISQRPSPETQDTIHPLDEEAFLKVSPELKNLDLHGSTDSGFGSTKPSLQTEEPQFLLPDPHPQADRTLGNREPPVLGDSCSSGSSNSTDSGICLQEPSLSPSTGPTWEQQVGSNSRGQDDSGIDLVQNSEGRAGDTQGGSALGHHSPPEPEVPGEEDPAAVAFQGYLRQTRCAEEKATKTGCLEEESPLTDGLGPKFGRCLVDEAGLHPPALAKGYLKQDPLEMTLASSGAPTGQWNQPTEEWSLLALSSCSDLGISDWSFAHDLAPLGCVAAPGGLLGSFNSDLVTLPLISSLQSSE

This assay concerns the target il10ra, Q13651. The assay is described as follows: yeast display titration.
Regarding B1, the “apparent Kd” value was “no binding seen”. In the case of B2 it was “no binding seen”; in that of B3, “no binding seen”; in that of B4, “no binding seen”. The value for B5 was “no binding seen”; that for B6 was “no binding seen”; that for B7 was “no binding seen”. The value for B8 was “no binding seen”; that for B9 was “no binding seen”; that for B10 was “no binding seen”.

For the molecule B11, the “apparent Kd” value is “no binding seen”.

For B12, the “apparent Kd” value was “no binding seen”. The value for B13 was “no binding seen”; that for B14 was “no binding seen”; that for B15 was “no binding seen”. For B16, the “apparent Kd” value was “no binding seen”.

Regarding B17, the “apparent Kd” value was “no binding seen”. The value for B18 was “no binding seen”; that for B19 was “no binding seen”; that for B20 was “no binding seen”.

As to B21, the “apparent Kd” value is “no binding seen”. In the case of B22 it was “no binding seen”; in that of B23, “no binding seen”; in that of B24, “no binding seen”.
